From PubChem BioAssay (NCI)
Where “and” joins values, the source holds several entries; their conditions need not be identical. Equal values may be shown once. The panel holds about 79,000 compounds, 15% with a hit somewhere; the sample as a whole holds those more often. Calls of active or inactive are those of the source. Rule as the data show it: active = growth inhibition above about 70%; inactive = the rest.

What was measured:
[1] = NCI Yeast Anticancer Drug Screen. Data for the rad50 strain (AID 155);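 also: 0% = growth of vehicle-only cultures of the same strain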; conditions: S. cerevisiae rad50 strain growth inhibition; at 50.0 µM; hits give high values
Outline: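 Readout: growth inhibition relative to vehicle-treated cultures. Compound exposure was carried out in a genetically defined yeast strain deficient in DNA damage repair.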

[2] = NCI Yeast Anticancer Drug Screen. Data for the mec2-1 strain (AID 157); conditions: S. cerevisiae mec2-1 strain, at 50.0 µM, hits give high values
Outline: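 Test agents were screened against the mec2-1 yeast strain, with defined DNA repair or cell cycle alteration. Growth was scored as inhibition against vehicle-only controls.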

[3] = NCI Yeast Anticancer Drug Screen. Data for the sgs1 mgt1 strain (AID 161);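 also: 0% = growth of cultures given vehicle only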; conditions: S. cerevisiae sgs1 mgt1 strain, at 50.0 µM, hits give high values
Outline: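 Genetically altered yeast, compound exposure, growth inhibition relative to vehicle.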

[4] = NCI Yeast Anticancer Drug Screen. Data for the cln2 rad14 strain (AID 165);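 also: 0% = growth equal to vehicle treated cultures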; conditions: S. cerevisiae cln2 rad14 strain, at 50.0 µM, hits give high values
Outline: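 Growth of compound-exposed yeast (cln2 rad14 genotype) measured and expressed as inhibition relative to vehicle.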

[5] = NCI Yeast Anticancer Drug Screen. Data for the bub3 strain (AID 167); conditions: S. cerevisiae bub3 mutant strain, at 50.0 µM, hits give high values
Outline: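 Readout: yeast growth inhibition, expressed relative to vehicle-only wells. The test organism is a mutant strain from a panel with lesions in DNA repair or checkpoint genes.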

[6] = NCI Yeast Anticancer Drug Screen. Data for the mlh1 rad18 strain (AID 175); conditions: S. cerevisiae mlh1 rad18 strain growth inhibition; at 50.0 µM; hits give high values
Outline: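 In this whole-cell yeast screen, a strain with altered DNA damage repair is challenged with compound, and its growth is measured against matched vehicle-treated controls.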

Measured: growth inhibition

CCOP(=O)(OCC)Oc1cc(C)c(SC)c(C)c1
inactive: [1] -6.45% | [2] -24.4% | [3] -0.6% | [4] 9.25% | [5] 19% | [6] -16.8%

CCOP(=O)(NCCc1ccccc1)OCC
inactive: [1] -36.6% | [2] -37.4% | [3] -7.3% | [4] -3.9% | [5] -33% | [6] -12.4%

C#C[C@]1(O)CC[C@H]2[C@@H]3CCC4=C/C(=N/OC(=O)c5cccc6c(=O)c7ccccc7[nH]c56)CCC4[C@H]3CC[C@@]21CC (stereo partly specified)
inactive: [1] -15.8% | [2] -35% | [3] -30.4% | [4] 23.2% | [5] -29.1% | [6] -45.6%

Cc1ccccc1-n1c(CCl)nc2ccc(Br)cc2c1=O
inactive: [1] 18.4% | [2] 2.6% | [3] 12.6% | [4] 6.05% | [5] 1.35% | [6] 27.1%

O=C(CC(=O)C(F)(F)C(F)(F)C(F)(F)F)c1ccco1.[Ni]
inactive: [1] 17.2% | [2] 3.8% | [3] 27.9% | [4] -9.9% | [5] 2% | [6] 34.6%

CC1(C(=O)O)C2[Se]c3[se]ccc3C2C1(C)C(=O)O (stereo unspecified)
inactive: [1] -3.45% | [2] -12.7% | [3] -3.5% | [4] -12.2% | [5] 1.8% | [6] -4.55%

COc1cc(C2c3cc4c(cc3OC(NCCO)C2C)OCO4)cc(OC)c1O (stereo unspecified)
inactive: [1] 6.1% | [2] -11.5% | [3] -14.3% | [4] 9.25% | [5] -18.1% | [6] -0.65%

CC(C)NC(C)C(C)c1ccccc1 (stereo unspecified)
inactive: [1] 5.95% | [2] -3.15% | [3] 0.1% | [4] -11.9% | [5] -10.2% | [6] 11%

O=C1CC(=O)N(C2CCC(C3CCCCC3)CC2)C(=O)N1 (stereo unspecified)
inactive: [1] 14.1% | [2] 4.85% | [3] 27.5% | [4] 1.35% | [5] 22.3% | [6] 5.75%

CC(=O)O/C=C(/C=C/OC(C)=O)C(C/C=C(\C)C#CC=C(C)C)OC(C)=O (stereo unspecified)
inactive: [1] 4.95% | [2] -13.7% | [3] 0.8% | [4] -2.2% | [5] 5.5% | [6] -0.1%

CCN(CC)CCn1ncc2c(N)ncnc21
inactive: [1] -0.25% | [2] -9% | [3] -26.4% | [4] -19.6% | [5] -22.8% | [6] -1.15%

COc1ccc(CCNCc2ccc3ccccc3n2)cc1OC
inactive: [1] -0.35% | [2] -10.5% | [3] 7.2% | [4] -16.4% | [5] -11.5% | [6] 7.5%

C(=NC1CCCCC1)c1c[nH]c2ccccc12
inactive: [1] -24.9% | [2] -39.6% | [3] -5.05% | [4] 4.7% | [5] -27.5% | [6] -17.8%

CC12OC1(C)C1C(=O)OCC1C2=O (stereo unspecified)
inactive: [1] 3.4% | [2] 3.6% | [3] -3.45% | [4] 3.95% | [5] 3% | [6] -0.95%

O=C1C2CCC(C2)[CH]1[Hg][Cl] (stereo unspecified)
active: [1] 99.4% | [2] 99.7% | [3] 99.5% | [4] 99% | [5] 99.3% | [6] 99.5%

COc1ccc2c(c1O)[C@@]13CCN(C)[C@@H](C2)[C@H]1CC(C)C(=O)C3 (stereo partly specified)
inactive: [1] 5.65% | [2] -30.6% | [3] 8.55% | [4] 17.2% | [5] -0.6% | [6] -2.5%

CC1(C)C=C(NC(=O)N2CC2)C(C)(C)N1O
inactive: [1] 12.7% | [2] 11.3% | [3] -2% | [4] 9.75% | [5] 34.8% | [6] 1.45%

C/C=C(\CC)C1(C(C)C)C(=O)NC(=O)NC1=O
inactive: [1] 12.2% | [2] -1.35% | [3] -6.3% | [4] -33.9% | [5] 2% | [6] 10.4%

CCCC[As](=O)(O)C(C)C
inactive: [1] 5% | [2] 9.25% | [3] 2.5% | [4] 16% | [5] 6.95% | [6] 14.1%

CC(C)(CBr)COP1(=O)NCC(C)(C)CO1 (stereo unspecified)
inactive: [1] 13.7% | [2] -3.7% | [3] 3.85% | [4] 20.4% | [5] 4.2% | [6] 10.8%

CN1CCC(OC(=O)Oc2ccccc2)(c2ccccc2)CC1
inactive: [1] 1.6% | [2] 9.6% | [3] 3.95% | [4] 33.7% | [5] 48.5% | [6] -6.65%

CCOP(=O)(OCC)C(C#N)Cc1ccco1 (stereo unspecified)
inactive: [1] -19.2% | [2] -23.9% | [3] -14.1% | [4] -9.4% | [5] -4.1% | [6] 1.9%

C[N+](CCCl)(CCCl)Cc1cc([N+](=O)[O-])cc([N+](=O)[O-])c1
inactive: [1] -6.05% | [2] -3.05% | [3] 8.9% | [4] -8.6% | [5] -1.25% | [6] 5.95%

C=CC12CN(C)C3C4COC(CC41)C1(C(=O)Nc4ccccc41)C32 (stereo unspecified)
inactive: [1] 1.25% and -22.5% | [2] -3.3% and -18.6% | [3] -7.35% | [4] -13.5% | [5] -11.6% | [6] 29.2% and -19.2%

NCC#CCNCCCN1CC1
inactive: [1] 8.2% | [2] 47.2% | [3] -9.4% | [4] 16.9% | [5] -1.55% | [6] -41.5%

N=C(N)N1CCNc2ccccc2C1
inactive: [1] 14.9% | [2] -10.2% | [3] -7.3% | [4] 28.8% | [5] -1.2% | [6] 6.3%

ClCc1cccc2ccccc12
inactive: [1] -28.7% | [2] -4.7% | [3] -26.1% | [4] -6.05% | [5] -7.6% | [6] -39%

C=CCC1(CC=C)C(=O)N(C)C(=O)N(C)C1=O
inactive: [1] 7.25% | [2] 13.7% | [3] -6.75% | [4] 8.45% | [5] 5.2% | [6] -6.95%

C=C1CC/C=C(/C)C(=O)C(OC(C)=O)C2C1CC2(C)C (stereo unspecified)
active: [1] 78% | [2] 83.6% | [3] 81.2% | [4] 70.7% | [5] 86.2% | [6] 81.4%

CC12CCC3C(=CC=C4CC(O)CCC43C)C1CCC2=O (stereo unspecified)
inactive: [1] 1.9% and 14.2% | [2] 17.2% and 0.65% | [3] 18.6% and 10.6% | [4] 0.95% and -45.7% | [5] 22.9% and -11.6% | [6] 23.1% and 16.1%

Cc1cc(C)n(SC(Cl)(Cl)Cl)n1
inactive: [1] -12.3% | [2] 28.3% | [3] -15.3% | [4] -4.6% | [5] 7.45% | [6] -13.7%

NNC(=O)NC(=O)NN
inactive: [1] 1.25% | [2] 5.4% | [3] 4.6% | [4] -8.95% | [5] -0.15% | [6] 9.6%

S=P(Nc1ccccc1Cl)(Nc1ccccc1Cl)c1ccccc1
inactive: [1] 30.3% | [2] 25.8% | [3] 39.9% | [4] 37.9% | [5] 39.4% | [6] 21%

CC(=O)C(C(C)=O)C(C)=O.CC(=O)C(C(C)=O)C(C)=O.CC(=O)C(C(C)=O)C(C)=O.[Cr]
inactive: [1] 25.2% | [2] 2.8% | [3] 11.2% | [4] 7.25% | [5] -3.6% | [6] 5.25%

CCN1CCC(OC(=O)c2ccccc2)(c2nccc3ccccc23)CC1
inactive: [1] -5.85% | [2] 0.95% | [3] 7.05% | [4] 9.05% | [5] 9.75% | [6] 8.9%

[Cl][Hg][c]1cccc(I)c1N=Nc1ccccc1
active: [1] 81.9%
inactive: [2] 21.3% | [3] 66.2% | [4] 4.9% | [5] 2.25% | [6] 69.8%

CC1C2CCC3C(O)C2(CC(O)C2(O)C1CC(O)C2(C)C)CC3(C)O (stereo unspecified)
inactive: [1] 11.6% | [2] -24.8% | [3] 6.85% | [4] 13.3% | [5] -5.15% | [6] -4.35%

O=C([O-])CC(=O)[O-].[Cu+2].[OH3+].[OH3+]
inactive: [1] 24.9% | [2] 11.2% | [3] 12.2% | [4] -19.6% | [5] -9.35% | [6] 6.1%

CCCC1(c2ccccc2)C(=O)NCNC1=O
inactive: [1] -21.8% | [2] -30.4% | [3] -24.3% | [4] -12.2% | [5] -25.4% | [6] -25.1%

O=C(Oc1cc(Cl)c(S(=O)(=O)F)cc1Cl)c1ccccc1Cl
active: [1] 93.5% | [2] 96% | [3] 97.1% | [4] 86.8% | [5] 94.9% | [6] 96.8%

COc1cc(C2c3cc4c(c(O)c3C[C@H]3COC(=O)[C@@H]23)OCO4)cc(OC)c1O (stereo partly specified)
inactive: [1] -25.7% | [2] -23.1% | [3] -16.8% | [4] 5.8% | [5] 2.85% | [6] -13.6%
